CtBP-E1A inh = blocks the CtBP interaction with E1A; 340,000 tested, 0.49% active; activity change, % (concentration not given with the values); AlphaScreen GST-E1A/His-CtBP binding, 1536-well; stronger effect = lower value; in the data active = activity change below about -65%; inconclusive = mostly about -30% to -63%
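Steps: dispense buffer (Tris pH 8.0, NaCl 300 mM, TCEP 1 mM, BSA, Tween 20); add 5X protein mix (GST-E1A, His-CtBP, 125 nM each); pin 23 nL compound; 2 h at 37 °C, dark; add 5X beads (50 ug/mL); 1 h; read.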
TDP1 block = blocks human tyrosyl-DNA phosphodiesterase 1; Potency, µM (highest dose often 130 µM), for inactives: at the top dose activity change, negative = inhibition, most hits filed as inhibitors; Q9NUW8; 350,000 tested, 0.28% active; recombinant TDP1, AlphaScreen DNA substrate cleavage; AID 485290; also: potency is read from the fitted curve at half-maximal effect; nearly all actives have a fitted effect of over 40% in size
Target sequence (Q9NUW8 whole entry, looked up): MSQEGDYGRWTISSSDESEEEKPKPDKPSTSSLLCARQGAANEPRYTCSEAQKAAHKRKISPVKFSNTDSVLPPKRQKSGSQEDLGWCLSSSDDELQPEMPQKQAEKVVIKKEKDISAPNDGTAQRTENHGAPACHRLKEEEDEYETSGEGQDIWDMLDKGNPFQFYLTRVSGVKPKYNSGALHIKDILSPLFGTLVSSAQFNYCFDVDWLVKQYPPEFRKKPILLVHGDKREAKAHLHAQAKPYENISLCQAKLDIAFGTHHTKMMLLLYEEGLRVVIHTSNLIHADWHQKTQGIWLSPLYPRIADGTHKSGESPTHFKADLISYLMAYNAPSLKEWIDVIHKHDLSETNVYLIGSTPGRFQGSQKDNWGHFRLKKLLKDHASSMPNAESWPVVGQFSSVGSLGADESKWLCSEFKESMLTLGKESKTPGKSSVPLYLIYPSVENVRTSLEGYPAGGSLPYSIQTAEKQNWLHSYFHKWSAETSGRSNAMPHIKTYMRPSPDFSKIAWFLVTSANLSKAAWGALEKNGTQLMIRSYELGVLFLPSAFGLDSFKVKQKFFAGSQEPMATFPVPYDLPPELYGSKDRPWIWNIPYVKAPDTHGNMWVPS
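Signal: AlphaScreen proximity between streptavidin donor and anti-FITC acceptor beads on intact substrate. Reaction: Tdp1 1 nM, substrate 15 nM final, 5 min RT after 15 min compound preincubation.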
TDP1 cell noCPT = qHTS for Inhibitors of human tyrosyl-DNA phosphodiesterase 1 (TDP1): qHTS in cells in absence of CPT; DT40 Tdp1-/- hTDP1 cells, no CPT, ATP luminescence, 48 h; Potency, µM (titrated, usually from 46.2 µM), for inactives: top-dose activity change, negative = growth inhibition, actives largely listed as inhibitors; 420,000 tested, 15% active; also: potency is read from the fitted curve at half-maximal effect; nearly all actives have a fitted effect of over 55% in size
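Cells were dispensed at 400 per well, compounds added by pin tool, plates incubated ≥48 hr at 37 °C, then CellTiter-Glo added for 30 min at room temperature before luminescence reading. Line: DT40 Tdp1-/- complemented with hTDP1; camptothecin omitted.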
Six1-Eya2 blk = blocks human Six1 binding to Eya2; 360,000 tested, 0.56% active; AID 651725; Q15475+O00167; AlphaScreen GST-Six1/His-Eya2 binding, biochemical; stronger effect = lower value; activity change, % (test concentration not listed); in the data active = activity change below about -65%; inconclusive = mostly about -30% to -63%
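Homogeneous AlphaScreen proximity assay pairing GST-Six1 with His-tagged Eya2 (added as 5X mix: 250 nM and 500 nM) in 50 mM Tris pH 8.0, 300 mM NaCl, 1 mM TCEP. Glutathione donor and nickel acceptor beads; 1 h, 37 °C, dark.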
DT40 TDP1 CPT = DT40-hTDP1 cell growth loss with CPT. chicken DT40 Tdp1-/-;hTDP1 cells + 20 nM CPT, ATP luminescence, 48 h. Potency, µM (titrated, usually from 46.2 µM), for the others: at the top dose activity change, negative = growth inhibition, usual class: inhibitors. 420,000 tested, 12% active; also: potency is read from the fitted curve at half-maximal effect; nearly all actives have a fitted effect of over 55% in size
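Chicken DT40 Tdp1-/- cells complemented with human TDP1, 400 cells/well, exposed to compounds plus 20 nM camptothecin for at least 48 h at 37 C; viability read as ATP content by CellTiter-Glo luminescence.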
IL1B secr inh = inhibitors of inflammasome signaling (IL-1 beta secretion) | THP-1 LPS/ATP IL-1B secretion, AlphaLISA, 16 h; stronger effect = lower value | activity change, % at 57.5 µM | 360,000 tested, 4.7% active; in the data active = activity change below about -50%; inconclusive = mostly about -30% to -49%
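THP-1 cells pretreated 1 hr with compounds (up to 57.5 uM final), then stimulated with LPS (250 ng/mL final) plus ATP (1.25 mM final); secreted IL-1B measured by AlphaLISA after 16 hr, decreased signal indicating inhibition.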
* hit, by the source's call; ? = inconclusive; . = no result shown; [ ] = dose if it differs, or a comment. An excerpt weighted towards active compounds, which were near 18% of everything screened. Unless noted, calls follow the shape of the dose curve; as a rule, active = well fitted curve in the direction sought with a large enough effect; inconclusive = small, poorly fitted or top-dose-only effect, or another doubt; inactive = no such curve, though single readings can be large; an effect the other way counts as inactive or inconclusive. % is scaled to controls: 0 for no effect and ±100 for the full control effect.

SMILES	CtBP-E1A inh	TDP1 block	TDP1 cell noCPT	Six1-Eya2 blk	DT40 TDP1 CPT	IL1B secr inh
COc1cccc(-c2ccc3ncnc(NCCNC(C)=O)c3c2)c1	.	.	?	.	14.6µM*	.
CCOc1ccc(CCNc2ncnc3onc(-c4ccc(Cl)cc4)c23)cc1OCC	.	1.3%	?	.	?	.
COC(=O)c1cc(OC)c(OC)cc1NCC(=O)Nc1ccc(C)cc1	-13.8	3.2%	-11.2%	-11.5	-23.3%	-52.1*
CC(C)Cn1cc(NC(=O)Nc2cccc(C(F)(F)F)c2)c2ccccc2c1=O	.	0.0%	?	.	20.6µM*	.
C#CCOc1ccccc1/C=N/NC(=O)c1ccccc1OCc1ccccc1	-3.6	-0.1%	20.6µM*	-4.3	?	-4.8
COc1ccc(NC(=O)c2cc3ccccc3oc2=O)cc1	4.0	.	?	3.0	-20.4%	9.3
C=C1c2cccc(C(F)(F)F)c2O[C@H](C(=O)OCC)C1OC (mixture of isomers)	.	-2.0%	.	.	.	.
OCCNCCSc1ccc(Cl)cc1	.	-9.0%	?	0.1	-16.5%	-13.3
CCOC(=O)C1(CC)NC(c2cccc(F)c2)C2C(=O)N(CC)C(=O)C21 (stereo not given)	?	-1.1%	-34.1%	10.7	-4.6%	-11.4
O=[N+]([O-])c1ccc(C[n+]2cc(-c3ccc(Cl)c(Cl)c3)n3c2CCCCC3)cc1	.	.	5.8µM*	-1.0	?	-24.7
COc1ccc(C(=O)NCC(=O)OCc2ccc(F)cc2)cc1	11.0	2.7%	0.8%	4.7	2.1%	24.0
CC(=O)Nc1ccc(C(=O)OCC(=O)N(C)C2CCCCC2)cc1	5.9	3.0%	-2.6%	3.9	24.0%	3.1
O=C(NCc1ccc2c(c1)OCO2)c1ccc(-c2ccc(Cl)cc2)o1	6.3	4.4%	-15.4%	-8.4	3.2%	3.6
CN(c1ccccc1)S(=O)(=O)c1ccc(Cl)c(C(=O)NCc2ccco2)c1	0.1	1.5%	?	6.6	?	19.3
O=C(OCCC1Oc2cccnc2NC1=O)c1ccc([N+](=O)[O-])cc1 (stereo not given)	.	-10.5%	.	.	.	.
Cc1ccc(NC(=O)CSc2nccc(=O)[nH]2)c(S(=O)(=O)N2CCOCC2)c1	-0.2	1.0%	-4.6%	-1.8	-3.3%	3.7
CC(C)NC(=O)C1CCCN(c2ncnc3onc(-c4ccc(F)cc4)c23)C1 (stereo not given)	.	-3.2%	-19.8%	.	-5.5%	.
O=C(Nc1ccc2ccccc2c1)c1ccccc1O	7.2	.	10.3µM*	-2.5	13µM*	-69.2*
COc1ccc(C=NN=C2c3ccccc3-c3ccccc32)cc1OC	-2.0	.	23.1µM*	?	?	-21.6
Cc1noc(C)c1NC(=O)Nc1ccc2c(c1)C(=O)N([C@H](C)CO)C[C@H](C)[C@H](CN(C)C(=O)NC1CCCCC1)OCCCC[C@@H](C)O2	-1.9	.	3.7%	1.4	5.3%	6.7
Cc1cccc(C)c1OCc1cc(C(=O)N(Cc2c(C)nn(C)c2C)C2CC2)no1	3.5	1.7%	8.2µM*	-2.0	13µM*	?
CCOc1ccc(-c2nnc(SCc3nc4ccccc4[nH]3)n2N)cc1	4.2	-9.3%	-1.7%	-2.4	-19.9%	-63.6*
CCCC#Cc1ccc2c(c1)O[C@@H](CN(C)Cc1ccc3c(c1)OCO3)[C@H](C)CN([C@@H](C)CO)S2(=O)=O	-8.6	.	2.31µM*	-8.6	7.31µM*	-2.6
COc1ccc2c3n(nc2c1)CCN=C3c1ccc(C)cc1	-8.1	.	?	-11.2	16.4µM*	5.1
Nc1nc(N)c2ncc(C(=O)CCc3ccccc3)nc2n1	0.0	-1.2%	?	-6.6	13µM*	18.8
SMILES	CtBP-E1A inh	TDP1 block	TDP1 cell noCPT	Six1-Eya2 blk	DT40 TDP1 CPT	IL1B secr inh
c1ccc(-c2nnc(SCCC3OCCCO3)o2)cc1	11.3	-4.0%	-10.5%	8.2	0.3%	-11.0
O=C(O)c1ccc(/C=N/N2CCN(Cc3cccc4ccccc34)CC2)cc1	-4.0	0.0%	1.4%	1.0	-9.7%	0.4
CCC1(c2ccc(F)cc2)NC(=O)N(CC(=O)N2CCN(S(=O)(=O)c3ccc(Cl)cc3)CC2)C1=O (stereo not given)	-1.7	-1.4%	-25.7%	4.6	?	-7.9
O=c1[nH]c(N2CCc3ccccc3C2)nc2c1CCC2	-0.2	0.0%	-20.3%	6.6	?	5.3
CCc1sc(C(=O)Nc2ccc(NC(C)=O)cc2)cc1C	-21.5	-4.1%	-18.8%	-12.4	0.3%	?
CC1(C)SC(=S)N(NC(=O)Nc2cccc3ccccc23)C1N(O)C(=O)Nc1ccccc1 (stereo not given)	-17.6	8.2%	16.4µM*	-17.0	?	-25.3
CCOC(=O)[C@H]1[C@H]2COc3ccc(Cl)cc3[C@@H]2N2C(=O)c3cc(OC)ccc3NC(=O)[C@@]12C	-13.2	0.0%	23.1µM*	-5.9	?	-27.1
Cc1cc(OCCOc2cccc3cccnc23)cc(C)c1Cl	3.4	7.8%	18.4µM*	4.9	14.6µM*	-12.5
CCCN1CNc2c(c(=O)[nH]c(=S)n2CCC(C)(C)C)C1	.	1.0%	12.6µM*	.	?	.
O=C1c2cc([N+](=O)[O-])cc3cc([N+](=O)[O-])cc(c23)C(=O)N1c1ccccn1	-3.4	-9.1%	18.4µM*	-6.6	20.6µM*	-99.7*
CCN(CC)S(=O)(=O)c1ccc(Cl)c(NC(=S)NC(=O)C2CCCC2)c1	-4.2	0.6%	18.4µM*	-5.8	23.1µM*	?
C#CCNC(=O)C1=C[C@@H](c2ccc(Br)cc2)[C@H](CCCO)[C@@H](OCC)O1	0.5	-1.3%	14.6µM*	7.1	14.6µM*	17.2
CC(C)/C=N/Nc1nc(-c2ccc(Br)cc2)cs1	18.7	3.8%	16.4µM*	6.8	23.1µM*	-29.5
CN(C)CCCN(C(=O)C1COc2ccccc2O1)c1nc2ccc(F)cc2s1 (stereo not given)	1.4	5.8%	?	-0.3	?	-9.6
CC1=NN(C(N)=S)C(=O)C1N=Nc1ccc(S(N)(=O)=O)cc1 (stereo not given)	.	.	-9.1%	-1.6	-7.7%	0.1
CC(=O)c1ccc(S(=O)(=O)N2CCCC(N(C)CCc3ccccn3)C2)cc1 (stereo not given)	.	3.4%	-18.5%	0.5	-5.4%	5.6
CCCc1nc2oc3c(NCCN(C)C)ncnc3c2c2c1CCCC2	-14.1	2.1%	16.4µM*	-6.8	18.4µM*	0.0
